Measurements reported in the supplement of paper PMC12340641.
Counter-ions that a name gives are not always drawn. ± gives the standard deviation of the averaged measurements.

What was measured:
[1] = molecular target: IKZF1 (dCK*-IKZF1 fusion in HEK293FT) (UniProt Q13422); test: inhibition of IKZF1 HTRF signal (DMSO = 0%, pomalidomide 10 uM = 100%); higher = lower IKZF1 protein level; conditions: compound concentration: 5 uM, overnight (~20 h)
How it was run: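 Values are percent inhibition of IKZF1 signal, normalised plate by plate against vehicle and a reference degrader. HEK293FT cells stably expressing an IKZF1 fusion were seeded at 2000 per well in 384-well plates and exposed to 5 μM compound in single wells overnight at 37 °C. After 30 min lysis at room temperature, lysates were incubated overnight with a commercial HTRF total-IKZF1 antibody kit, and the background-subtracted 665/620 nm time-resolved FRET ratio was read. On each plate, vehicle was set at 0% and the reference degrader at 100%.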

[2] = test system: HEK293FT dCK*-only; test: relative growth in counter assay (no AraC = 100%, AraC + DMSO = 0%); higher = more growth rescue independent of IKZF1; conditions: compound concentration: 5 uM; AraC concentration: 0.3 uM; overnight pretreatment + 4 days AraC
How it was run: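 This counter assay used HEK293FT cells expressing only an engineered kinase construct, seeded at 300 per well in 384-well plates. Compound was added at 5 μM 2 h after seeding, and after overnight at 37 °C the cells received a nucleoside suicide substrate at 0.3 μM plus medium for 4 days. On day 5, nuclei stained with Hoechst 33342 were counted by imaging, and relative growth was normalised per plate; wells without suicide substrate were set at 100% and wells with substrate plus vehicle at 0%.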

[3] = test system: HEK293FT dCK*-IKZF1; test: relative growth recovery (pomalidomide 10 uM = 100%, DMSO = 0%); higher = more growth rescue (IKZF1 fusion degradation); conditions: compound concentration: 5 uM; AraC concentration: 0.3 uM; overnight pretreatment + 4 days AraC
How it was run: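 On day 5, whole-well imaging was used to count Hoechst 33342-stained nuclei of HEK293FT cells stably carrying a deoxycytidine kinase–IKZF1 fusion. These cells had received 5 μM compound 2 h after seeding, followed after overnight at 37 °C by a nucleoside suicide substrate at 0.3 μM plus medium for 4 days. Growth recovery was normalised on each plate against a reference degrader and vehicle, which defined 100% and 0%, and values are duplicate means from separate days.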

Chain of IKZF1 (dCK*-IKZF1 fusion in HEK293FT) (Q13422 whole entry, looked up, the tested form may be a part): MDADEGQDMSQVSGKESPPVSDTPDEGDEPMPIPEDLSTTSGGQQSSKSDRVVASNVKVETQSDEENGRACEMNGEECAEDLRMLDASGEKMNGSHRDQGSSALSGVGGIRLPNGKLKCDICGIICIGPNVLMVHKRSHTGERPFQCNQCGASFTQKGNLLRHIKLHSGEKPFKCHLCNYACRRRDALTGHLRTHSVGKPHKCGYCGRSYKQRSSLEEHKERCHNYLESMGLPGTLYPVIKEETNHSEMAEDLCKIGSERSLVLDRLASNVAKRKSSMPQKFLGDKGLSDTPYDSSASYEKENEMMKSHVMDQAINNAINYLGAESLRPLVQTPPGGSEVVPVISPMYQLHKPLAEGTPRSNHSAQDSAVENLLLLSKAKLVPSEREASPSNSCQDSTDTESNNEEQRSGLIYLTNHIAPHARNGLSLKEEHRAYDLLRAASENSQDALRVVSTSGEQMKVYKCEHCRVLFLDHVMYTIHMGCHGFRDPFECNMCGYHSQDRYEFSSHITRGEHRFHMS

| SMILES | inhibition of IKZF1 HTRF signal [1] [%] | relative growth in counter assay [2] [%] | relative growth recovery [3] [%] |
| --- | --- | --- | --- |
| Oc1c(Br)cc(Br)c2cccnc12 | 1.09 | -4.45 | -2.54 |
| COc1ccc(NS(=O)(=O)c2ccc(N=Nc3ccc(O)c(C(=O)O)c3)cc2)nn1 [salazodine] | -2.92 | 6.32 | -2.83 |
| CCCCCCc1ccc(O)cc1O | -30.8 | 4.87 | 2.99 |
| CN(C)CC/C=C1/c2ccccc2Sc2ccc(Cl)cc21 | -9.91 | 11.5 | -0.74 |
| CC(C)(C)c1cc(O)c(C(C)(C)C)cc1O | -31.7 | -0.82 | -0.575 |
| OCCN1CCN(CCCN2c3ccccc3Sc3ccc(Cl)cc32)CC1 [Perphenazine] | 0.695 ± 0.86 | 7.41 ± 5.6 | 2.98 ± 1 |
| Cc1ccc(-c2ccc(C)cn2)nc1 [abametapir] | -30.6 | 4.64 | 0.52 |
| CCN(CC)C(=S)SSC(=S)N(CC)CC | -34.2 | -35.6 | -12.6 |
| CN(C)CC(O)Cn1c2ccc(Br)cc2c2cc(Br)ccc21 (stereo unspecified) [wiskostatin] | -32.4 | -9.92 | -2.88 |
| CCCCCCCCN=c1ccn(CCCCCCCCCCn2ccc(=NCCCCCCCC)cc2)cc1 [Octenidine Dihydrochloride] | 64.7 | -35.3 | -14.7 |
| CC/C(=C(\c1ccc(O)cc1)c1ccc(OCCN(C)C(=O)COCCOCCOCCOc2cccc(C(=O)c3csc([C@@H]4CCCN4C(=O)[C@@H](NC(=O)[C@H](C)NC)C4CCCCC4)n3)c2)cc1)c1ccccc1 | 13.9 | -31.8 | -11.5 |
| COc1ccc(NC(=O)c2ccc(-c3ccc(-c4noc(C)n4)cc3C)cc2)cc1N1CCN(C)CC1 | -35.8 | -19.7 | 1.76 |
